Several values for one entry are separate records, joined by “and”; a condition that tells them apart may be missing. Equal entries are not always repeated. The panel holds about 79,000 compounds, 15% with a hit somewhere; the sample as a whole holds those more often. Values without a mark were called inactive. Activity calls are given as the source filed them. Cut-off read from the data, not from the text of the source: active = growth inhibition above about 70%; inactive = the rest.
Experiments:
[1] = NCI Yeast Anticancer Drug Screen. Data for the rad50 strain (AID 155);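 note: 0% = growth of vehicle-only cultures of the same strain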; details: S. cerevisiae rad50 strain growth inhibition, hits give high values; at 50.0 µM unless noted
Procedure, shortened: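 Genetically altered yeast (DNA repair pathway); compound treatment; growth inhibition vs vehicle ctrl.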

[2] = NCI Yeast Anticancer Drug Screen. Data for the mec2-1 strain (AID 157); details: S. cerevisiae mec2-1 strain, hits give high values; at 50.0 µM unless noted
Procedure, shortened: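 Compounds were applied to mec2-1 yeast cells. Their growth was then compared with that of vehicle-treated cultures to give growth inhibition.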

[3] = NCI Yeast Anticancer Drug Screen. Data for the sgs1 mgt1 strain (AID 161);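 note: 0% = growth of cultures given vehicle only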; details: S. cerevisiae sgs1 mgt1 strain, hits give high values; at 50.0 µM unless noted
Procedure, shortened: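 Yeast cells carrying a defined DNA-repair defect were exposed to test compounds. Growth inhibition was measured relative to vehicle-treated controls.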

[4] = NCI Yeast Anticancer Drug Screen. Data for the cln2 rad14 strain (AID 165);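 note: 0% = growth equal to vehicle treated cultures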; details: S. cerevisiae cln2 rad14 strain, hits give high values; at 50.0 µM unless noted
Procedure, shortened: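 Strain: cln2 rad14 yeast, altered in cell cycle control and DNA damage repair. Read-out: growth inhibition vs vehicle.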

[5] = NCI Yeast Anticancer Drug Screen. Data for the bub3 strain (AID 167); details: S. cerevisiae bub3 mutant strain, hits give high values; at 50.0 µM unless noted
Procedure, shortened: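 Yeast carrying a defined mutation is treated with each compound, and growth is compared with that of vehicle-exposed cells to give inhibition.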

[6] = NCI Yeast Anticancer Drug Screen. Data for the mlh1 rad18 strain (AID 175); details: S. cerevisiae mlh1 rad18 strain growth inhibition, hits give high values; at 50.0 µM unless noted
Procedure, shortened: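 A repair-deficient yeast strain is exposed to test compound, and growth is scored relative to vehicle-treated controls.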

| Compound | growth inhibition [1] | growth inhibition [2] | growth inhibition [3] | growth inhibition [4] | growth inhibition [5] | growth inhibition [6] |
| --- | --- | --- | --- | --- | --- | --- |
| CSc1ncn(C)c1C(N)=O | 0.1% | 4.25% | 1.5% | -5.2% | -3.25% | 11.2% |
| CCCCOC(c1ccccc1)c1ccccc1 | -19.8% | -18.6% | -11.8% | -17.8% | -4.25% | 1.95% |
| CN1C=C(C(N)=O)Cc2ccsc21 | 10.7% | -10.8% | -15.8% | -8.95% | -17.1% | -18.5% |
| CC(=O)CC(=O)Nc1ccc2ccccc2c1 | -1.9% | -12% | -8.3% | -36.4% | -37.9% | -14.6% |
| C=C(C)C(C)/C(C)=N/NC(N)=O (centres undefined) (tested in a mixture with another compound) | 6.85% | 3.3% | -5.75% | 10.4% | 10.6% | -15.8% |
| C[N+]1(Cc2csc(-c3ccc(Cl)cc3)n2)CCOCC1 | 3.15% | -25.6% | 10.5% | 9.35% | 0.7% | 4.2% |
| CC(C)CCO/N=C(\N)N=C(N)N | -17.4% | -5.8% | 14.3% | 2.7% | -1.75% | -1.9% |
| O=C(O)CSCC(=O)Nc1ccccc1Cl | -11.6% | -10.3% | 14.6% | 6.05% | 4.3% | -0.35% |
| O=C1CC2c3ccccc3CCN2C2=C1CCC2 (centres undefined) | 13.6% | 13.1% | -0.4% | -16.2% | 0.5% | 18.7% |
| O=c1[nH]c(/C=C/c2ccccc2)c([N+](=O)[O-])c(=O)[nH]1 | -7% | 2.9% | -12.7% | -19.6% | 26.6% | 16.8% |
| CCOC(=O)NC(=O)c1cn(CCOCCOC(=O)NCCCCCCNC(=O)OCCOCCn2cc(C(=O)NC(=O)OCC)c(=O)[nH]c2=O)c(=O)[nH]c1=O | 5.05% | 24.2% | 25.6% | 20.1% | -6.9% | 29.6% |
| O=C(C(=C(I)I)c1ccccc1)c1ccccc1 | 7.7% | -7.95% | 25.1% | -13.7% | 13.6% | -75.4% |
| COc1cc(OC)c2c(c1)C(C)(C)CCC2(C)C | 9.2% | 2.9% | -7.45% | -23.4% | 16.2% | 4.4% |
| O=C(O)/C=C/c1cc(Br)sc1Br | -2.05% | 7.35% | 5% | -11.3% | -0.95% | 19.5% |
| O=C(Nc1ccc(Br)cc1)C(Br)C(Br)c1ccccc1 (centres undefined) | 98% (active) | 97.7% (active) | 98.6% (active) | 96.7% (active) | 97.8% (active) | 97.9% (active) |
| CCCCCCCCC(=O)NCO | -17.8% | -10.9% | -21.4% | -3.4% | -25.6% | -24.1% |
| O=S(=O)(O)c1ccc(N=Nc2ccc(O)cc2)cc1 | -15.8% and 28.8% | -27.9% and -10.4% | -10.1% | -53.9% | 3.7% | -17.4% and 8.65% |
| CCCCCCCCCCCCCCCCNC(=O)C(=O)/C=C(\O)c1ccc(C)cc1 | 1.15% | -24.4% | 18.8% | -44.5% | 0.6% | 1.4% |
| Cn1c(NN)nc2ccccc2c1=O | -33.7% | -3.25% | -26.9% | 5.55% | -16.9% | -27.8% |
